The record followed here is PubChem BioAssay (NCI).

Structures are written as SMILES. This is part of a sample that, as a whole, favours compounds with a hit. Of some 83,000 tested, about 20% had one in any assay.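 Percent growth is the endpoint: 0 to 100 indicates growth inhibition (40 means 60% inhibition), 0 means no net growth, and negative values indicate cell death.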 A number with no mark means an inactive call. Activity calls are given as the source filed them. Rule for the calls: active = growth percent below 10; inactive = the rest.

This assay relates to MDA-MB-468 breast. The assay is described as follows: NCI-60 one-dose screen, 48 h (100 = growth as untreated, 0 = no growth, -100 = all killed). The conditions noted are these: 10 µM unless noted.
On to `CCOC(=O)/C(C#N)=C\Nc1ccc2ncnc(Nc3ccc(Cl)cc3Cl)c2c1`, for which the growth is 56.4%.
As to `C=C1C(=O)O[C@H]2[C@H]1CC/C(COC(=O)C(C)c1ccc(CC(C)C)cc1)=C\CC[C@@]1(C)O[C@@H]21` (some centres not stated), the growth is 6.36% (active).
As for `Clc1ccc(C2=Nc3cccc4cccc(c34)N2)cc1Cl`, the growth is -43.8% (active).
Turning to `C#C[C@]1(O)CC[C@H]2[C@@H]3CC=C4c5sc(-c6ccc7c(c6)OCO7)nc5CC[C@]4(C)[C@H]3CC[C@@]21C`, the growth was 51.5%.
In the case of `NCCSC(c1ccccc1)(c1ccccc1)c1ccccc1` it was 8.69% (active); in that of `N#Cc1cccc(/C=C(/C(=O)c2ccccc2)c2ccccc2)c1`, 48.9%; in that of `COc1ccc(CNS(=O)(=O)/N=C2\NC(=O)NC2=C(Cl)Cl)cc1`, 19.4%.
For the compound `COc1cc2c(c(OC)c1OC)-c1ccc(OC)c(=O)cc1[C@@H](NC(=O)CCl)CC2`, the growth is -5.69% (active).
Regarding `O=C1C(=O)c2ccc(Br)cc2-c2cc(Br)ccc21`, the growth is 0.713% (active).
On to `COc1ccc(OC)c(CCn2cncc2-c2c[nH]c3ccccc23)c1`, for which the growth was 41%.
As to `c1ccc(CNc2nc(Nc3ccc(-c4nc5ccccc5[nH]4)cc3)c3cn[nH]c3n2)cc1`, the growth is -22% (active).
With `COc1cc2c(c(OC)c1OC)-c1ccc(NNC(=S)N(Cc3cccc(C[N+](Cc4cccc(CNC56CC7CC(CC(C7)C5)C6)c4)(Cc4cccc(CNC56CC7CC(CC(C7)C5)C6)c4)Cc4cccc(CN(C(=S)NNc5ccc6c(cc5=O)[C@@H](NC(C)=O)CCc5cc(OC)c(OC)c(OC)c5-6)C56CC7CC(CC(C7)C5)C6)c4)c3)C34CC5CC(CC(C5)C3)C4)c(=O)cc1[C@@H](NC(C)=O)CC2` (some centres not stated), the growth was -52.7% (active).
